About 2,000 (36%) of roughly 5,500 compounds were called active. Inconclusive results (about 18%) are left out. Cut-off read from the data, not from the text of the source: active = normalized growth mostly below about 0.91 (no sharp cut-off); inconclusive = no clear call, values can overlap the other calls; inactive = mostly above about 0.92. The list shows a part of the results.
Assay: chemical genetic growth profiling, strain panel (AID 1159580);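 note: tested at 20 µM; growth read once vehicle control cultures reached saturation at 30 °C; 1 = growth at the plate median or of vehicle wells; lower values mean less growth of the strain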
Settings: growth OD

Measured: normalized growth

O=c1c(-c2ccc3c(c2)OCO3)coc2cc(O)ccc12
inactive: S. cerevisiae deletion strains, locus YJR043C, strain POL32, active compounds read low 1 | S. cerevisiae deletion strains, locus YJR075W, strain HOC1, active compounds read low 1.02 | S. cerevisiae deletion strains, locus YKL009W, strain mrt4, active compounds read low 0.963 | S. cerevisiae deletion strains, locus YKL068W, active compounds read low 0.994 | S. cerevisiae deletion strains, locus YKL085W, strain MDH1 (second series), active compounds read low 0.995 | S. cerevisiae deletion strains, locus YKL085W, strain MDH1, active compounds read low 0.995 | S. cerevisiae deletion strains, locus YKL160W, strain elf1, active compounds read low 0.983 | S. cerevisiae deletion strains, locus YKL190W, strain CNB1, active compounds read low 1 | S. cerevisiae deletion strains, locus YKR001C, strain vps1, active compounds read low 0.969 | S. cerevisiae deletion strains, locus YKR026C, strain gcn3, active compounds read low 0.98 | S. cerevisiae deletion strains, locus YKR091W, strain srl3, active compounds read low 0.998 | S. cerevisiae deletion strains, locus YLL001W, strain dnm1, active compounds read low 0.977 | S. cerevisiae deletion strains, locus YLL026W, active compounds read low 0.989 | S. cerevisiae deletion strains, locus YLL041C, strain sdh2, active compounds read low 0.995 | S. cerevisiae deletion strains, locus YLR027C, strain aat2, active compounds read low 0.987 | S. cerevisiae deletion strains, locus YLR039C, strain RIC1, active compounds read low 0.969 | S. cerevisiae deletion strains, locus YLR058C, strain SHM2, active compounds read low 0.994 | S. cerevisiae deletion strains, locus YLR102C, strain apc9, active compounds read low 0.987 | S. cerevisiae deletion strains, locus YLR221C, strain rsa3, active compounds read low 0.994 | S. cerevisiae deletion strains, locus YLR258W, strain gsy2, active compounds read low 0.981 | S. cerevisiae deletion strains, locus YLR262C, strain YPT6 (second series), active compounds read low 0.957 | S. cerevisiae deletion strains, locus YLR262C, strain YPT6, active compounds read low 0.994 | S. cerevisiae deletion strains, locus YLR268W, strain sec22, active compounds read low 0.981 | S. cerevisiae deletion strains, locus YLR320W, strain mms22, active compounds read low 0.957 | S. cerevisiae deletion strains, locus YLR330W, strain CHS5, active compounds read low 1 | S. cerevisiae deletion strains, locus YLR342W, strain FKS1 (second series), active compounds read low 0.981 | S. cerevisiae deletion strains, locus YLR342W, strain FKS1, active compounds read low 0.98 | S. cerevisiae deletion strains, locus YLR357W, strain rsc2, active compounds read low 0.965 | S. cerevisiae deletion strains, locus YLR370C, strain arc18, active compounds read low 1 | S. cerevisiae deletion strains, locus YLR371W, strain rom2, active compounds read low 0.981 | S. cerevisiae deletion strains, locus YLR384C, strain iki3, active compounds read low 0.971 | S. cerevisiae deletion strains, locus YLR418C, strain cdc73, active compounds read low 0.984 | S. cerevisiae deletion strains, locus YML016C, strain PPZ1, active compounds read low 0.985 | S. cerevisiae deletion strains, locus YML032C, strain rad52, active compounds read low 0.969 | S. cerevisiae deletion strains, locus YML120C, strain ndi1, active compounds read low 0.995 | S. cerevisiae deletion strains, locus YML124C, strain tub3, active compounds read low 0.976 | S. cerevisiae deletion strains, locus YMR058W, strain fet3, active compounds read low 1 | S. cerevisiae deletion strains, locus YMR078C, strain ctf18, active compounds read low 0.967 | S. cerevisiae deletion strains, locus YMR125W, strain sto1, active compounds read low 0.986 | S. cerevisiae deletion strains, locus YMR129W, active compounds read low 0.997 | S. cerevisiae deletion strains, locus YMR205C, strain PFK2, active compounds read low 0.978 | S. cerevisiae deletion strains, locus YMR223W, strain ubp8, active compounds read low 0.976 | S. cerevisiae deletion strains, locus YMR231W, strain pep5, active compounds read low 1 | S. cerevisiae deletion strains, locus YMR263W, strain SAP30, active compounds read low 1.01 | S. cerevisiae deletion strains, locus YMR307W, strain GAS1, active compounds read low 0.974 | S. cerevisiae deletion strains, locus YNL067W, strain RPL9B, active compounds read low 1.03 | S. cerevisiae deletion strains, locus YNL071W, strain lat1, active compounds read low 0.996 | S. cerevisiae deletion strains, locus YNL128W, strain TEP1, active compounds read low 1.02 | S. cerevisiae deletion strains, locus YNL153C, strain GIM3, active compounds read low 1.01 | S. cerevisiae deletion strains, locus YNL209W, strain ssb2, active compounds read low 0.987 | S. cerevisiae deletion strains, locus YNL233W, strain BNI4, active compounds read low 0.997 | S. cerevisiae deletion strains, locus YNL248C, strain rpa49, active compounds read low 0.987 | S. cerevisiae deletion strains, locus YNL250W, strain rad50, active compounds read low 0.989 | S. cerevisiae deletion strains, locus YNL271C, strain bni1, active compounds read low 0.992 | S. cerevisiae deletion strains, locus YNL298W, strain CLA4, active compounds read low 0.981 | S. cerevisiae deletion strains, locus YNL307C, strain MCK1, active compounds read low 0.948 | S. cerevisiae deletion strains, locus YNL322C, strain KRE1 (second series), active compounds read low 0.992 | S. cerevisiae deletion strains, locus YNL322C, strain KRE1, active compounds read low 0.999 | S. cerevisiae deletion strains, locus YNR049C, strain mso1, active compounds read low 0.996 | S. cerevisiae deletion strains, locus YNR052C, strain pop2, active compounds read low 0.975 | S. cerevisiae deletion strains, locus YOL006C, strain TOP1, active compounds read low 1.01 | S. cerevisiae deletion strains, locus YOL012C, strain htz1 1.06 | S. cerevisiae deletion strains, locus YOL147C, strain pex11, active compounds read low 0.976 | S. cerevisiae deletion strains, locus YOR001W, strain rrp6, active compounds read low 0.991 | S. cerevisiae deletion strains, locus YOR061W, strain CKA2, active compounds read low 0.981 | S. cerevisiae deletion strains, locus YOR069W, strain VPS5, active compounds read low 0.991 | S. cerevisiae deletion strains, locus YOR070C, strain gyp1, active compounds read low 0.99 | S. cerevisiae deletion strains, locus YOR080W, strain dia2, active compounds read low 0.981 | S. cerevisiae deletion strains, locus YOR083W, strain WHI5, active compounds read low 1 | S. cerevisiae deletion strains, locus YOR106W, strain vam3, active compounds read low 0.986 | S. cerevisiae deletion strains, locus YOR136W, strain idh2, active compounds read low 0.985 | S. cerevisiae deletion strains, locus YOR144C, strain elg1, active compounds read low 0.98 | S. cerevisiae deletion strains, locus YOR184W, strain ser1, active compounds read low 0.994 | S. cerevisiae deletion strains, locus YOR265W, strain rbl2, active compounds read low 0.991 | S. cerevisiae deletion strains, locus YOR270C, strain vph1, active compounds read low 1.02 | S. cerevisiae deletion strains, locus YOR290C, strain snf2, active compounds read low 0.958 | S. cerevisiae deletion strains, locus YOR316C, strain cot1, active compounds read low 0.976 | S. cerevisiae deletion strains, locus YPL051W, strain arl3, active compounds read low 0.99 | S. cerevisiae deletion strains, locus YPL055C, strain LGE1, active compounds read low 1.03 | S. cerevisiae deletion strains, locus YPL078C, strain atp4, active compounds read low 0.995 | S. cerevisiae deletion strains, locus YPL106C, strain sse1, active compounds read low 0.97 | S. cerevisiae deletion strains, locus YPL240C, strain hsp82, active compounds read low 0.988 | S. cerevisiae deletion strains, locus YPL241C, strain CIN2, active compounds read low 0.999 | S. cerevisiae deletion strains, locus YPR119W, strain clb2, active compounds read low 0.985 | S. cerevisiae deletion strains, locus YPR141C, strain kar3, active compounds read low 0.986 | S. cerevisiae deletion strains, locus YPR163C, strain tif3, active compounds read low 0.978 | S. cerevisiae deletion strains, locus YPR167C, strain met16, active compounds read low 0.982 | S. cerevisiae deletion strains, strain wtn01, active compounds read low 0.983 | S. cerevisiae strains, strain wild type, active compounds read low 0.995
